Molecules are shown by their SMILES. “And” between values parts separate entries of the source, which are not always exact repeats. Identical values can stand only once. Results filed as inconclusive are left out. Some structures have more than one record in an assay (separate samples or runs), and their calls can disagree. The source made the active and inactive calls. Rule for the calls, unless noted: active = hit-call score of the fitted dose curve at least 0.9, where 1 is the maximum; inactive = score below 0.9.

Assay [1] concerns the target Estrogen receptor (Homo sapiens) (UniProt P03372). As to the kind of experiment: ATG_ERa_TRANS: Attagene TRANS-FACTORIAL HepG2 Assay for human Estrogen Receptor alpha (ERa) (AID 2282970; active = hit-call score of the fitted dose curve at least 0.9, where 1 is the maximum). As to conditions: HepG2 Attagene TRANS ERa GAL4 reporter, mRNA. Summed up: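 Multiplexed cell-based reporter format in HepG2: chimeric ERa-Gal4 protein drives GAL4-UAS reporter transcription. Fluorescent reporter mRNA quantified by capillary electrophoresis 24 hours after dosing; endpoint fitted as signal gain against DMSO.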

Assay [2] deals with Estrogen-related receptor gamma (Homo sapiens) (UniProt P62508). As to the kind of experiment: ATG_ERRg_TRANS: Attagene TRANS-FACTORIAL HepG2 Assay for human Estrogen-Related Receptor gamma (ERRg) (AID 2282977; active = hit-call score of the fitted dose curve at least 0.9, where 1 is the maximum;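 note: hits increase reporter signal over DMSO so potencies reflect activators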). Conditions: HepG2 Attagene TRANS reporter, ERRg transactivation. Summed up: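 HepG2 cells transiently transfected with multiplexed GAL4-UAS reporter units driven by chimeric NR-Gal4 proteins; 24 h exposure. Reporter mRNA quantified by RT-PCR, fluorescent labelling, HpaI digestion and capillary electrophoresis; gain of signal vs DMSO.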
Estrogen-related receptor gamma (Homo sapiens), sequence (P62508 whole entry, looked up, the tested form may be a part): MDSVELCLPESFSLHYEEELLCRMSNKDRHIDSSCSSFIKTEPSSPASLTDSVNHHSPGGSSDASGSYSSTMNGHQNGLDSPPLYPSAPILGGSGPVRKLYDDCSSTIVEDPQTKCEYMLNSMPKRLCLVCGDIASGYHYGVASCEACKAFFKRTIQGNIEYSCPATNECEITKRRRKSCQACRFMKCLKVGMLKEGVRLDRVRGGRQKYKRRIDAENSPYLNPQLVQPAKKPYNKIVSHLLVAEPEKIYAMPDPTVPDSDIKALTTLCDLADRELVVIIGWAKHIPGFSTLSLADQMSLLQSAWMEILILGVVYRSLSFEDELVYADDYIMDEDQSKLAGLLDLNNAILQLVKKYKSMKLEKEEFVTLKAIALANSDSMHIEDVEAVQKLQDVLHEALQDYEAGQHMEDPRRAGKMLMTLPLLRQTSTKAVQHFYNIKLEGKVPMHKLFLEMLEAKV

The target in assay [3] is Retinoic acid receptor alpha (Homo sapiens) (UniProt P10276). As to the kind of experiment: ATG_DR5_RAR_CIS: Attagene CIS-FACTORIAL HepG2 Assay for human Retinoic Acid Receptor Alpha (RARE), DR5 submotif (AID 2282934). As to conditions: HepG2 Attagene cis-factorial RARE DR5 reporter, mRNA; actives raise or lower the signal. The gist of the method:
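HepG2 cells transiently transfected with multiplexed reporter units; DR5 cis-element drives reporter through endogenous transcription factors. After 24 h dosing, reporter mRNA quantified by RT-PCR, fluorescent labeling, HpaI digestion and capillary electrophoresis; bidirectional fitting versus DMSO.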

The nature of assay [4]: BSK_3C_uPAR: BioMAP Diversity Plus: 3C Assay for Urokinase-type plasminogen activator receptor (uPAR) Biomarker Activity (AID 2282998). As to conditions: BioMAP 3C HUVEC, uPAR biomarker ELISA; actives raise or lower the signal. The gist of the method:
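Readout: ELISA for surface uPAR. System: human umbilical vein endothelial primary cells, 24 h after chemical exposure. Analysis: bidirectional fit, DMSO baseline.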
(In general: In an ELISA, binding on a coated surface is turned into a signal by an enzyme label.)

Assay [5] in a line: BSK_3C_VCAM1: BioMAP Diversity Plus: 3C Assay for Vascular cell adhesion molecule 1 (VCAM1) Biomarker Activity (AID 2282999). As to conditions: BioMAP 3C HUVEC, VCAM1 ELISA, cytokine-stimulated; actives raise or lower the signal. The gist of the method:
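Human umbilical vein endothelial cells (3C system), biomarker read by ELISA 24 h after dosing; bidirectional fit against DMSO baseline. Cytotoxicity tracked by SRB total-protein staining in parallel cultures at biomarker time.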

A short description of assay [6]: BSK_4H_Eotaxin3: BioMAP Diversity Plus: 4H Assay for Eotaxin 3 Biomarker Activity (AID 2283000).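 For outcome: CCL26 protein level quantified by ELISA in parallel with SRB cytotoxicity check.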 As to conditions: primary human endothelial cells (HUVEC); actives raise or lower the signal. Summed up:
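ELISA quantitation of CCL26 (Eotaxin-3) protein from chemically dosed human vascular endothelial cells at 24 h; increases and decreases both scored relative to DMSO-treated baseline.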

Read-out in assay [7]: Intercellular Adhesion Molecule 1 (ICAM1), ICAM1 (gene 3383)
As to the kind of experiment: BSK_3C_ICAM1: BioMAP Diversity Plus: 3C Assay for Intercellular Adhesion Molecule 1 (ICAM1) Biomarker Activity (AID 2283003). As to conditions: primary human endothelial cells (HUVEC); actives raise or lower the signal. The gist of the method: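 HUVEC primary cells stimulated under 3C conditions; ICAM1 measured by ELISA 24 h after compound dosing. Curves fitted bidirectionally against the DMSO baseline. Overt cytotoxicity checked by SRB staining of parallel cultures.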

The nature of assay [8]: BSK_3C_Proliferation: Cell Proliferation Assessment in the BioMAP Diversity Plus: 3C Assay (AID 2283006).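 For AC50: potency may reflect either rise or fall in cell number versus DMSO.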 As to conditions: primary human endothelial cells (HUVEC). The gist of the method: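 Subconfluent HUVEC (3C system) cultured with chemical; relative cell number read at 48 h by sulforhodamine B total-protein staining (0.1% SRB after 10% TCA fixation, 560 nm). Bidirectional fit relative to DMSO.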

Read-out in assay [9]: Interleukin-1 alpha (IL1a), IL1A (gene 3552)
As to the kind of experiment: BSK_BE3C_IL1a: BioMAP Diversity Plus: BE3C Assay for Interleukin-1 alpha (IL1a) Biomarker Activity (AID 2283016). As to conditions: primary human bronchial epithelial cells; actives raise or lower the signal. Summed up:
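Human primary bronchial epithelial cells, 24 h chemical exposure; IL-1a quantified by ELISA, fitted bidirectionally against DMSO. Cytotoxicity assessed in parallel by SRB total-protein staining at the time of measurement.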

Read-out in assay [10]: Monocyte Chemoattractant Protein-1 (MCP1), CCL2 (gene 6347)
As to the kind of experiment: BSK_3C_MCP1: BioMAP Diversity Plus: 3C Assay for Monocyte Chemoattractant Protein-1 (MCP1) Biomarker Activity (AID 2283017). As to conditions: primary human endothelial cells (HUVEC); actives raise or lower the signal. Summed up: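 Using human vascular primary endothelium, researchers measured MCP-1 by ELISA 24 h after treatment, with DMSO serving as negative control for bidirectional fitting.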

Read-out in assay [11]: Monocyte Chemoattractant Protein-1 (MCP1), CCL2 (gene 6347)
As to the kind of experiment: BSK_4H_MCP1: BioMAP Diversity Plus: 4H Assay for Monocyte Chemoattractant Protein-1 (MCP1) Biomarker Activity (AID 2283018). Conditions: primary human endothelial cells (HUVEC); actives raise or lower the signal. The gist of the method: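 Human umbilical vein endothelial cells (4H system) exposed to chemicals for 24 h in 96-well format. MCP-1 measured by ELISA; bidirectional fitting against DMSO, with SRB total-protein staining in parallel cultures for cytotoxicity.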

Read-out in assay [12]: Human Leukocyte Antigen - DR isotype (HLADR), HLA-DRA (gene 3122)
As to the kind of experiment: BSK_3C_HLADR: BioMAP Diversity Plus: 3C Assay for Human Leukocyte Antigen - DR isotype (HLADR) Biomarker Activity (AID 2283019).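 For outcome: ELISA of cell-surface HLA-DR on HUVEC 24 h after dosing.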 Conditions: primary human endothelial cells (HUVEC); actives raise or lower the signal. Summed up: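 Compound added to primary HUVEC cultures, 24 h incubation, then HLA-DR determined by ELISA; endpoint derived by bidirectional fitting relative to DMSO negative control.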

Read-out in assay [13]: Interleukin-8 (IL8), CXCL8 (gene 3576)
As to the kind of experiment: BSK_3C_IL8: BioMAP Diversity Plus: 3C Assay for Interleukin-8 (IL8) Biomarker Activity (AID 2283020). Conditions: primary human endothelial cells (HUVEC); actives raise or lower the signal. Summed up: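 Primary human umbilical vein endothelial cells were dosed for 24 h. IL-8 was quantified by ELISA and fitted bidirectionally against DMSO. Cytotoxicity was assessed in parallel cultures by SRB staining at 560 nm.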

Read-out in assay [14]: Monokine induced gamma interferon (MIG), CXCL9 (gene 4283)
As to the kind of experiment: BSK_3C_MIG: BioMAP Diversity Plus: 3C Assay for Monokine induced gamma interferon (MIG) Biomarker Activity (AID 2283021).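 For AC50: MIG protein level measured by immunoassay in the treated endothelial cultures.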 As to conditions: primary human endothelial cells (HUVEC); actives raise or lower the signal. Summed up:
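HUVEC primary endothelial cultures dosed with chemical; MIG quantified by ELISA at 24 h. Data fitted bidirectionally against DMSO control, with parallel SRB total-protein staining for cytotoxicity.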

Assay [15] can be described thus: BSK_3C_SRB: Viability Assessment in the BioMAP Diversity Plus: 3C Assay (AID 2283023).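 Note: fitted both ways against DMSO so a hit may be signal rise or drop.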 As to conditions: primary human endothelial cells (HUVEC). Summed up:
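Overt cytotoxicity is gauged in parallel confluent HUVEC cultures by SRB total-protein staining at the time of biomarker measurement, 24 h after dosing. Gain or loss of signal is fitted versus DMSO.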

Read-out in assay [16]: urokinase plasminogen activator (uPA), PLAU (gene 5328)
As to the kind of experiment: BSK_BE3C_uPA: BioMAP Diversity Plus: BE3C Assay for urokinase plasminogen activator (uPA) Biomarker Activity (AID 2283038).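 For outcome: uPA protein level quantified by ELISA in cell cultures; uPA read one day after compound addition.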 Conditions: primary human bronchial epithelial cells; actives raise or lower the signal. The gist of the method:
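Using confluent primary human lung bronchial epithelial cultures, we dosed chemicals, waited 24 h, then ran a uPA ELISA, fitting bidirectionally against DMSO.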

Read-out in assay [17]: Interleukin-1 alpha (IL1a), IL1A (gene 3552)
As to the kind of experiment: BSK_LPS_IL1a: BioMAP Diversity Plus: LPS Assay for Interleukin-1 alpha (IL1a) Biomarker Activity (AID 2283080). As to conditions: primary human HUVEC with PBMC; actives raise or lower the signal. Summed up: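 Primary human HUVEC and PBMC co-culture stimulated with LPS is dosed and harvested at 24 h. Both increases and decreases in ELISA-measured IL-1a are scored relative to DMSO.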

A short description of assay [18]: BSK_LPS_PGE2: BioMAP Diversity Plus: LPS Assay for Prostaglandin E2 (PGE2) Biomarker Activity (AID 2283082).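 For AC50: secreted prostaglandin E2 measured by ELISA in LPS-stimulated co-culture.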 As to conditions: primary human HUVEC with PBMC; actives raise or lower the signal. Summed up:
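HUVEC plus human PBMC co-culture stimulated with LPS; secreted PGE2 quantified by ELISA 24 h after chemical dosing. Activity fitted bidirectionally against DMSO baseline; parallel SRB staining (0.1% SRB after 10% TCA fixation, 560 nm) flags overt cytotoxicity.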

Assay [19] can be described thus: CCTE_Harrill_HTTr_Apoptosis_MCF7: CCTE's 6-hour Apoptosis Assessment for the High-Throughput Transcriptomics (HTTr) Platform, in MCF-7 cells cultured in DMEM + 10% fetal bovine serum, Harrill Lab (AID 2284011). The gist of the method:
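Apoptosis in MCF-7 cells grown in DMEM with 10% fetal bovine serum was scored after a six hour exposure by high content imaging of caspase-3/7 activation (CellEvent Caspase 3/7 Green), with DMSO serving as negative control and baseline.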

The nature of assay [20]: ACEA_ER_AUC_viability: ACEA Biosciences xCELLigence Real-Time Cell Analysis on Estrogen Receptor Agonism for Viability (AID 2283782; active = hit-call score of the fitted dose curve at least 0.9, where 1 is the maximum;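 note: continuous compound exposure with impedance area under curve over 80 h; hit means loss of impedance signal meaning reduced cell growth or viability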). The gist of the method: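 T47D cells preconditioned in phenol red-free RPMI with charcoal-stripped FBS, then dosed with 8-point 1:4 series from 100 uM (up to 0.5% DMSO). Impedance monitored up to ~80 h; area-under-curve loss versus DMSO taken as viability.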

Estrogen receptor (Homo sapiens), sequence (P03372 whole entry, looked up, the tested form may be a part): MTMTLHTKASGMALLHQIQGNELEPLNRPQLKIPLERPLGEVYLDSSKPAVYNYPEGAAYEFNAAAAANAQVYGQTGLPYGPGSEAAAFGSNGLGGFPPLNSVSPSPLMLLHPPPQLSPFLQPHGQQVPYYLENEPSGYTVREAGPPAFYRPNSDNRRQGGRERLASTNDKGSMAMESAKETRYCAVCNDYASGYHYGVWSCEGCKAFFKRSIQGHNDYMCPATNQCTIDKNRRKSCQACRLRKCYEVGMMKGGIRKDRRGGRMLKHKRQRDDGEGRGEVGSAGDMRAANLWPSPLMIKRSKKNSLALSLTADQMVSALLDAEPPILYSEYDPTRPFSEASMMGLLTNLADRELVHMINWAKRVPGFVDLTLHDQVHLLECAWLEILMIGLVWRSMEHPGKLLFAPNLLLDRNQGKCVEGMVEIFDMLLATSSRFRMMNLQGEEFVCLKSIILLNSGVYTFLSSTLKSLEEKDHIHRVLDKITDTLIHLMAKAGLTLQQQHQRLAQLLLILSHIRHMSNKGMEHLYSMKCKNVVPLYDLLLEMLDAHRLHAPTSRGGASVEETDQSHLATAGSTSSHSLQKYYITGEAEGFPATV
Retinoic acid receptor alpha (Homo sapiens), sequence (P10276 whole entry, looked up): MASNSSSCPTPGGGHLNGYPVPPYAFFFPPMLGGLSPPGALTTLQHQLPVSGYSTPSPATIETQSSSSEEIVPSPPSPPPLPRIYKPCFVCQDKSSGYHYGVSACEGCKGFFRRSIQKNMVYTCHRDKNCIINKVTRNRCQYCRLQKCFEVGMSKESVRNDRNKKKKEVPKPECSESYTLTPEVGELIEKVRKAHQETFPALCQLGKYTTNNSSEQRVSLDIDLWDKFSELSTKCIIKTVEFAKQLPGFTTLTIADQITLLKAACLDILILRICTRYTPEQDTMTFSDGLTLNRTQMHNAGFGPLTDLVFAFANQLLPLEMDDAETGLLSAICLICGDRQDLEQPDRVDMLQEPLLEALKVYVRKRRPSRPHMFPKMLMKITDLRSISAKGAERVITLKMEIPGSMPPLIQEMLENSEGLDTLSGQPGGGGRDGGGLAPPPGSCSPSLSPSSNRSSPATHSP

As a reminder, the AC50 is the concentration at which the activity in the assay is half-maximal. As for `O=[N+]([O-])c1cc(C(F)(F)F)c(Cl)c([N+](=O)[O-])c1Cl`, in [1], the AC50 was 14.6 µM (active).

For `CCNCC`, the call in assay [2] was inactive.

As to `O=[N+]([O-])O`, the outcome in assay [3], in [4], in [5], in assay [6], in assay [7] and in [8] was inactive. Also, the result in assay [9], in assay [10], in assay [11], in assay [12], in assay [13] and in assay [14] was inactive. Moreover, the result in [15], in assay [16], in [17], in [18] and in [19] was inactive. For the same compound, in assay [6], the AC50 was 433 nM (active).

Turning to `CC(C)(Cl)Cl`, the compound was called inactive in assay [3], in assay [20] and in [19].

As for `C=C(Cl)CCl`, the call in assay [3] and in assay [1] was inactive.

With `Nc1ccc([N+](=O)[O-])cc1N`, the result in assay [3] and in assay [2] was inactive. For the same compound, in [20], the AC50 is 50 µM (active).

As for `Oc1ccc(C2(c3ccc(O)cc3)c3ccccc3-c3ccccc32)cc1`, the call in assay [1], in assay [16], in assay [17] and in assay [18] was inactive. Further, the AC50 in assay [4] is 11.5 µM (active) and 9 µM (active); in assay [5], 15.6 µM (active) and 14 µM (active); in assay [6], 9.96 µM (active) and 9.53 µM (active); in assay [7] it was 32.5 µM (active) and 22.6 µM (active); in assay [8] it was 6.04 µM (active) and 6.12 µM (active); in assay [9], 5.35 µM (active) and 5.31 µM (active). For the same compound, the AC50 in [10] is 13.2 µM (active) and 12 µM (active); in [11], 13.2 µM (active) and 11.4 µM (active); in assay [12], 9.06 µM (active) and 7.06 µM (active); in assay [13], 17.2 µM (active) and 20 µM (active); in assay [14], 16 µM (active) and 14.8 µM (active); in [15], 6.97 µM (active) and 8.38 µM (active). Moreover, the figures for the AC50 in assay [16], in [17] and in assay [18] were 0.15 µM (active), 32.7 µM (active) and 11.8 µM (active), respectively.

The record behind these values is PubChem BioAssay (EPA / NIEHS).
